PABP polyA inh: PABP poly(A) RNA binding inhibitors, primary screen, biochemical, fluorescence polarization, uHTS; Polyadenylate-binding protein 1 (Homo sapiens), P11940; inhibition, % at 35 µM; 290,000 tested, 1% active; AID 2014, 2009;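 note: calls also rest on retests at 20 µM and on dose response follow-up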
PERK inh: block of dimerizer-induced PERK translation repression, primary screen, PERK inhibitor project, CHO PERK-DD cells, SEAP luminescence, HTS; 220,000 tested, 0.17% active; inhibition, % at 5.6 µM; Eukaryotic translation initiation factor 2-alpha kinase 3 (Homo sapiens), Q9NZJ5; CHO PERK-DD fusion, SEAP luminescence translation reporter; AID 1416, 2008;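 active = inhibition above the mean inhibition of all tested compounds plus 3 SD, set separately per screening campaign, cut at about 2.9% in these data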;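 note: PERK kinase domain activated by AP20187 dimerizer at 100 nM; 0% = DMSO with dimerizer and 100% = rapamycin at 8.4 µM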
eIF4H FP inh: human eIF4H binding inhibitors, primary screen, translation initiation inhibitor project, biochemical, uHTS, fluorescence polarization; Eukaryotic translation initiation factor 4H (Homo sapiens), Q15056; eIF4H fluorescence polarization binding assay; inhibition, % at 35 µM; 290,000 tested, 0.94% active; AID 2012, 2009;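 note: calls also rest on retests at 20 µM and on dose response follow-up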
MLLE-PAM2 inh: inhibitors of PABP1 MLLE–PAM2 peptide binding, primary screen, biochemical, fluorescence polarization, FITC-PAM2, GST-MLLE; Polyadenylate-binding protein 1 (Homo sapiens), P11940; inhibition, % at 20 µM; 360,000 tested, 0.36% active; AID 588489, 2011; in the data active = inhibition above about 35%, passing the limit was not always enough;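 note: plate controls were DMSO wells with GST-MLLE for no effect and wells lacking GST-MLLE protein for full effect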
GRK2 aptamer HTS: compounds blocking aptamer binding on GRK2 – biochemical, human GRK2, bead flow cytometry, HTS, primary screen; Beta-adrenergic receptor kinase 1 (Homo sapiens), P25098; 330,000 tested, 0.59% active; inhibition of aptamer binding, % at 10 µM; FAM-aptamer displacement from GRK2;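 active = inhibition of aptamer binding above 40%, roughly 3 SD of noise, on plates passing a quality check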;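 note: median bead fluorescence of bound FAM aptamer so fluorescent compounds give negative values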
Target sequence (P25098 whole entry, looked up): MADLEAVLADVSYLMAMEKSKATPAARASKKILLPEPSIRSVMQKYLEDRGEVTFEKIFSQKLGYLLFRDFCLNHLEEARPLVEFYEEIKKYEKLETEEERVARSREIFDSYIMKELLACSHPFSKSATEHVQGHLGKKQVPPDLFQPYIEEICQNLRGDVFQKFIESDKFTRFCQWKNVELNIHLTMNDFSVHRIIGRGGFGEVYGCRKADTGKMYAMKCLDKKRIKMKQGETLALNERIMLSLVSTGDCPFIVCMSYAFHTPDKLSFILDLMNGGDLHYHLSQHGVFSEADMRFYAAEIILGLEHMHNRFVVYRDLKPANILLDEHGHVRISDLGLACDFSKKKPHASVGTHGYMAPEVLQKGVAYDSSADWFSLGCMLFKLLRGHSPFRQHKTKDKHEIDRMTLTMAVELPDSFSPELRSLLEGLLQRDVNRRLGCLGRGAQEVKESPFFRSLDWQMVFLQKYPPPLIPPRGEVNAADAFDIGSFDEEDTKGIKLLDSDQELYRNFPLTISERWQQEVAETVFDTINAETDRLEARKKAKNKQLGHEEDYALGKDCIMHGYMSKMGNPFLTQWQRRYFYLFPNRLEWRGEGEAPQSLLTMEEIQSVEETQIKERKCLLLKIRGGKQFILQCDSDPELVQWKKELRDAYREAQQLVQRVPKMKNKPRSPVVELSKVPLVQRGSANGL
GRK2 CP1: GRK2 aptamer-displacing inhibitors, retest, confirmation, biochemical, cherry pick 1, bead flow cytometry; shares compounds with GRK2 aptamer HTS; bead-bound GRK2, FAM-aptamer displacement; aptamer displacement, % at 10 µM; 2,000 tested, 4% active;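 active = aptamer displacement above 40%, near three times the noise of non-fluorescent compounds, on plates passing quality checks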;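 note: negative values mostly reflect intrinsic compound fluorescence rather than true enhancement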
Aptamer quench 1: counter-screen for GRK2 aptamer inhibitors: fluorescent aptamer quenchers. fluorescence change (kMESF span), kMESF (concentration not given with the values). Fluorescent RNA aptamer beads, quenching, flow cytometry; stronger effect = higher value. 110 tested, under 10 active. shares compounds with GRK2 aptamer HTS;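 active = compounds whose bead fluorescence drops by more than 37 kMESF across the dose range, marking them as dye quenchers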
FAM quench CP1: aptamer fluorescence quenching in GRK2 counter-screen. 2,000 tested, under 10 active. fluorescence response (% of DMSO), % at 10 µM. shares compounds with GRK2 aptamer HTS. Carboxyfluorescein RNA aptamer on beads, flow cytometry quenching; stronger effect = lower value;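 active = compounds that quench the bead-bound fluorescent RNA probe, cutting fluorescence to under half of the solvent control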;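 note: counterscreen run without GRK2 so only probe quenching by compound is measured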
GRK2 confirm 2: GRK2 aptamer-displacing inhibitors, hit retest, confirmation, biochemical, cherry pick 2, bead flow cytometry | bead-bound GRK2, FAM-aptamer displacement | AID 504782, 2011 | shares compounds with GRK2 aptamer HTS | inhibition of aptamer binding, % at 10 µM | 360 tested, under 10 active;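 active = inhibition of aptamer binding above 40%, about triple the noise seen with nonglowing compounds, on plates passing quality control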;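 note: negative values mostly come from compounds that fluoresce themselves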
Aptamer quench 2: fluorescence quenching of FAM-labeled RNA aptamer, dose response, artefact control for GRK2 aptamer inhibitor project, biochemical, flow cytometry, cherry pick 2 | shares compounds with GRK2 aptamer HTS | Streptavidin beads | change in fluorescence (kMESF span), kMESF (no concentration beside the values) | 25 tested, under 10 active | AID 504819, 2011;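 active = compounds quenching the bead-bound labeled aptamer, with fluorescence dropping by more than 37 kMESF over the dose range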
FAM quench CP2: aptamer fluorescence quenching in GRK2 counter-screen. shares compounds with GRK2 aptamer HTS. carboxyfluorescein RNA aptamer beads, flow cytometry quenching; stronger effect = lower value. fluorescence response vs DMSO, % at 10 µM. 360 tested, under 10 active;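 active = response vs DMSO under 50%, meaning signal dropped by over half, treated as fluorescence quencher; inconclusive = no clear call, values can overlap the other calls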;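 note: labelled aptamer on streptavidin beads without GRK2 as a quench counter-screen; 100% = bead fluorescence of DMSO wells and lower means quenching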
FAM quench PS1: quenchers of FAM-labeled RNA aptamer fluorescence, dose response, artefact control for GRK2 aptamer binding project, biochemical, powder set 1, flow cytometry; shares compounds with GRK2 aptamer HTS; Bead-bound FAM RNA aptamer fluorescence quenching; stronger effect = lower value; fluorescence ratio to DMSO, % at 11.1 µM; 35 tested, under 10 active; AID 588496, 2011;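 active = compounds that dim the fluorescent label, raw bead signal shifting by over 33 units between lowest and highest dose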
Active calls of the source: *; i = inactive; ? = inconclusive; . = no result given. The list is not random: actives were taken first. Their share in the collection is about 1.9%. Unless noted, the rule behind the calls is not given here.

SMILES	PABP polyA inh	PERK inh	eIF4H FP inh	MLLE-PAM2 inh	GRK2 aptamer HTS	GRK2 CP1	FAM quench CP1	others
O=C(NC1CC1)c1cccc(Nc2ccc(-c3ccc4c(c3)OCCO4)nn2)c1	2	0	-7	4	3	11	103
COc1ccc(CCn2c(C)cc(C(=O)CCl)c2C)cc1OC	-8	0	1	-14	1	.	.
CCCC(=O)Nc1ccc2c(c1)nc(CCNC(=O)c1ccccc1)n2C	2	0	-3	10	0	1	97
COc1ccc(NC(=O)CSc2nc3c(cc2C#N)CN(C)CC3)cc1	20	.	3	12	0	.	.
CC1CCN(C(=O)C(Cc2ccccc2)n2cccc2)CC1 (stereo not drawn)	-13	1	-2	9	56*	3	100
COc1ccc(CNC(=O)C2CC=CCC2C(=O)O)cc1OC (stereo not drawn)	3	0	8	8	0	.	.	GRK2 confirm 2=i;FAM quench CP2=103
CCOc1ccccc1NC(=O)CCS(=O)(=O)c1cccc2nonc12	4	-1	-3	17	2	.	.	GRK2 confirm 2=i;FAM quench CP2=107
O=C(N/N=C/c1ccc(Br)cc1)c1ccc(Br)o1	32	0	8	-3	6	.	.
O=C(NCC1CCCO1)c1cn(Cc2ccccc2)nc1-c1ccc(Cl)cc1 (stereo not drawn)	.	.	.	-3	45*	1	98
CCOC(=O)c1cccc(NC(=S)NCc2ccc(C)cc2)c1	-13	1	-10	-24	4	.	.
O=C(O)CNS(=O)(=O)c1ccc2c3c(cccc13)C(=O)N2	44	.	34	-8	78*	-1	100
CCC(C)(C(=O)Nc1ccc(OC)cc1)N(C)C(=O)Cn1nnnc1N (stereo not drawn)	5	.	-5	-8	0	.	.
Cc1ccc(/C=[N+](/C)[O-])cc1	?	2	-6	8	0	.	.
O=C(NC(CC1CCCCC1)C(=O)O)c1ccccc1 (stereo not drawn)	.	.	.	14	99*	6	102
CC(=O)Oc1ccc([N+](=O)[O-])cc1N1C(=O)c2ccccc2C1=O	2	1	7	-5	100*	.	.	GRK2 confirm 2=i;FAM quench CP2=105
C/C(=N\NC(=O)c1cccs1)c1ccc2ccccc2c1	-7	.	-2	14	12	1	102
CC(=O)c1coc2c1cc(O)c1ccccc12	-9	1	6	1	2	.	.
O=C(O)CC(NC(=O)C12CC3CC(CC(C3)C1)C2)c1ccc2c(c1)OCO2 (stereo not drawn)	-3	0	-3	9	1	.	.
O=[N+]([O-])c1cc(C(F)(F)F)ccc1Sc1ccc2ccccc2n1	3	0	2	23	39	-1	84
Cn1cc(S(=O)(=O)N2CCOCC2)cc1C(=O)Nc1cccc(Cl)c1	-3	.	-12	-8	0	.	.
O=C(C1CC(=O)N(c2ccc3c(c2)OCCO3)C1)N1CCN(Cc2ccccc2)CC1 (stereo not drawn)	.	.	.	-10	1	.	.
CCc1oc(C(=O)O)cc1CN(CC)CC	6	-1	0	0	3	.	.
O=C(O)c1c2c(nc3ccccc13)/C(=C/c1ccc(O)cc1)CC2	-4	1	105	16	67*	50*	98	Aptamer quench 1=8.9
CCOc1ncccc1C(=O)OCC(=O)Nc1ccc2c(c1)CCC2	.	.	.	7	24	0	108
COc1ccc(N2CCN(C3CCCN(Cc4cccc(C(C)=O)c4)C3)CC2)cc1 (stereo not drawn)	-10	.	2	1	0	.	.
SMILES	PABP polyA inh	PERK inh	eIF4H FP inh	MLLE-PAM2 inh	GRK2 aptamer HTS	GRK2 CP1	FAM quench CP1	others
CC(NCC(=O)Nc1ccccc1C(=O)NC1CC1)c1ccc(F)cc1F (stereo not drawn)	.	.	.	-5	0	.	.
CCc1cccc(NC(=O)CCS(=O)(=O)c2ccc(Br)cc2)c1	24	.	81*	-8	93*	73*	96	Aptamer quench 1=6.4;Aptamer quench 2=1.4
Cc1cc(NC(=O)c2ccc(Cl)cc2)no1	-12	0	-15	11	71*	0	95
O=C(COC(=O)C1CC1)Nc1ncc(Cl)cc1Cl	.	.	.	8	9	.	.
COc1ccccc1CN1C[C@@H]2C[C@@H](c3ccc(C)c(C)c3)N3CCC[C@@]23C1=O	-10	0	-16	4	0	.	.
Cc1nn(CC(=O)NCC(C)c2ccccc2)c(=O)c2cccn12 (stereo not drawn)	-8	.	-5	-4	3	.	.
Cc1c(C(=O)N(Cc2ccccc2)C(C)C)oc2ccc(S(=O)(=O)N3CCOCC3)cc12	.	.	.	9	1	.	.
CCCn1c(O)c(CN2CCCCC2)c(C)c(C#N)c1=O	?	1	?	29	3	.	.
CCOC(=O)c1sc(=S)n(CC)c1N	5	1	0	8	0	.	.

Screens: PubChem, several laboratories
